Experimental findings from PubChem BioAssay are described below.

Assay [1] is described as follows: E. coli DRC41 culture turbidity changes, primary screen, E. coli filamentation inducer project, strain DRC41, OD650, 48 h (AID 1152).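 Further: E. coli MC1000 strain DRC41 lacking acrAB efflux pump and sulA.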 The settings on record: E. coli DRC41 (acrAB sulA), higher = more signal, called active from +8 up or from −8 down.
Assay [2] is described as follows: small-molecule binders of probe aLefty1, primary screen, biochemical, small-molecule microarray, 635/667 nm fluorescence (AID 1153).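 Further: score merges spot fluorescence with signal-to-noise ratio from the scanned slide images.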 The note with it: higher = more signal.
Assay [3] is described as follows: PSAC antagonists in infected red cells, primary screen, cell-based, P. falciparum Indochina, OD700, 1 h (AID 1154). The note with it: P. falciparum Indochina infected RBC osmotic lysis, higher = more signal, called active from +8 up or from −8 down.
Assay [4] is described as follows: PSAC antagonists in infected red cells, primary screen, cell-based, P. falciparum Indochina, OD700, 2 h (AID 1155).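 Further: lysis reports solute entry through the parasite surface anion channel PSAC; channel blockers reduce lysis of infected cells.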 The note with it: P. falciparum Indochina infected erythrocytes, osmotic lysis OD700; higher = more signal, called active from +8 up or from −8 down.
The nature of assay [5]: osmotic lysis modulators in infected erythrocytes, primary screen, PSAC antagonist project, cell-based, P. falciparum Indochina, OD700, 3 h (AID 1156). The settings on record: higher = more signal, called active from +8 up or from −8 down.
Assay [6] can be described thus: PSAC antagonists in infected red cells, primary screen, cell-based, P. falciparum Indochina, OD700, 18 h (AID 1157). The settings on record: P. falciparum Indochina infected erythrocytes, osmotic lysis OD700, 18 h; higher = more signal, called active from +8 up or from −8 down.
The nature of assay [7]: modulators of S6 phosphorylation in cells, primary screen, cell-based, A549, cytoblot, luminescence, serum-stimulated (AID 1158).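 Further: serum-stimulated A549 lung adenocarcinoma cells; signal is phosphorylated S6 detected by cytoblot immunostaining with HRP secondary.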 The note with it: A549 phospho-S6 cytoblot, 5 h, higher = more signal.
In assay [8] the target is NADPH oxidase 2 (Homo sapiens) (UniProt P04839). Briefly: NOX2-dependent H2O2 signal modulators, primary screen, NOX inhibitor project, cell-based, HEK293-NOX2, PMA-stimulated, Amplex Red fluorescence (AID 1159). Further: test concentration not given here. The note with it: 45 min, higher = more signal, called active from +8 up or from −8 down.
The target in assay [9] is NADPH oxidase 4 (Homo sapiens) (UniProt Q9NPH5). The assay can be described thus: NOX4-dependent H2O2 signal modulators, primary screen, NOX inhibitor project, cell-based, HEK293-NOX4, tetracycline-induced, Amplex Red fluorescence (AID 1160). The note with it: 45 min, higher = more signal, called active from +8 up or from −8 down.
Assay [10] deals with NADPH oxidase 5 (Homo sapiens) (UniProt Q96PH1). The assay can be described thus: NOX5-dependent H2O2 signal modulators, primary screen, NOX inhibitor project, cell-based, HEK293-NOX5, Amplex Red fluorescence (AID 1161). The settings on record: HEK293-NOX5, ionomycin, 45 min, higher = more signal.

“And” between values parts separate entries of the source, which are not always exact repeats. Equal entries are not always repeated. The source made the active and inactive calls.

Sequence of NADPH oxidase 2 (Homo sapiens) (P04839 whole entry, looked up): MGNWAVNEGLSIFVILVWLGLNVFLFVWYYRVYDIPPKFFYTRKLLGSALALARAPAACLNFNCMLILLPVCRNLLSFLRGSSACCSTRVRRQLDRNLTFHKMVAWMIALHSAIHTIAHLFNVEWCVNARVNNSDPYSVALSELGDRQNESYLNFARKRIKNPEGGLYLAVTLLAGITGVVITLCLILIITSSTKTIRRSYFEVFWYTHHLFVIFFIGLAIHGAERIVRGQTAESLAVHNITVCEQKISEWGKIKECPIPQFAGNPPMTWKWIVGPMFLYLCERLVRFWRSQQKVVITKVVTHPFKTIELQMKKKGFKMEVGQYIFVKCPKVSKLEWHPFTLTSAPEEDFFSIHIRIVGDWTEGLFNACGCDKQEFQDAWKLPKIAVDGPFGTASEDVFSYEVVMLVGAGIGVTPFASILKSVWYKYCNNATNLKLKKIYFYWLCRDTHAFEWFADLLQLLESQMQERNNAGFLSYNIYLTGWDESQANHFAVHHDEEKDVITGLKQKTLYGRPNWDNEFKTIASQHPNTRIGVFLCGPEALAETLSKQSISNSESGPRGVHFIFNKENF
Sequence of NADPH oxidase 4 (Homo sapiens) (Q9NPH5 whole entry, looked up): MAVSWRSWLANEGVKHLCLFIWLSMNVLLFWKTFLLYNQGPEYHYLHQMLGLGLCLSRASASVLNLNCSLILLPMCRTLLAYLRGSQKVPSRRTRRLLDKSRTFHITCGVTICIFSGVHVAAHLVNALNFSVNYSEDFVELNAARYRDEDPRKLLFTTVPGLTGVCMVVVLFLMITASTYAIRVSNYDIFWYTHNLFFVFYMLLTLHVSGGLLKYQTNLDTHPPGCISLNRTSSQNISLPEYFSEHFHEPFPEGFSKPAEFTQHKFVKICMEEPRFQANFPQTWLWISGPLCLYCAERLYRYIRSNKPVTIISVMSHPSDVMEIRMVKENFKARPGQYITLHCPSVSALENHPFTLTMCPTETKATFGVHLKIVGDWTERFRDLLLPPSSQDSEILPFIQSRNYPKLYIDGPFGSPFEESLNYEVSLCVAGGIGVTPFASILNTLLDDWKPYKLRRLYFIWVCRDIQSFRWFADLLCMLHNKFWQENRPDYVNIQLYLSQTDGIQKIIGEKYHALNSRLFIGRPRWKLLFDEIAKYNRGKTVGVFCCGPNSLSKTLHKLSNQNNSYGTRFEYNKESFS
Sequence of NADPH oxidase 5 (Homo sapiens) (Q96PH1 whole entry, looked up): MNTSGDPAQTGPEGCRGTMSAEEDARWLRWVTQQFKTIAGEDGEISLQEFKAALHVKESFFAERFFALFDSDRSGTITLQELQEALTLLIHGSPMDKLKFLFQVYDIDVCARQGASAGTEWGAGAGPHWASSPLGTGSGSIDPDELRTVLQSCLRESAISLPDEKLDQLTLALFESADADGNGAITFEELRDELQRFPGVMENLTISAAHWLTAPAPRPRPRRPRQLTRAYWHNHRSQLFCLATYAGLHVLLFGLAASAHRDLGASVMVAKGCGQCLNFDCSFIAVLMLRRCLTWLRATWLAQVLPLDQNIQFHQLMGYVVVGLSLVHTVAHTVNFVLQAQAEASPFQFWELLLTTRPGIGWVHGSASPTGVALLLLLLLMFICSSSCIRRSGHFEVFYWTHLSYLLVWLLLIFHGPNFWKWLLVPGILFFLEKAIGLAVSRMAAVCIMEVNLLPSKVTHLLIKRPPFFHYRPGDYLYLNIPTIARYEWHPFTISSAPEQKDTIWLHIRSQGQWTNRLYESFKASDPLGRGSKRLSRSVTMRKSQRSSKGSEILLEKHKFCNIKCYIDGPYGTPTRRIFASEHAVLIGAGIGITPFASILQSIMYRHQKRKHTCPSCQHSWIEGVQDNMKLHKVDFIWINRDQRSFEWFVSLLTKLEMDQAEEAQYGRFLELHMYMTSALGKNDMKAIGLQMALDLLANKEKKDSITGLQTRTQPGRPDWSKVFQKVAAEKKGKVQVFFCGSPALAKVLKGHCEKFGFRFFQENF

Turning to `CC(CO)N1C(=O)[C@@H]2C3C(=O)OCCC=C[C@H]3OC23C=CCN(c2ccc4ccccc4c2)C(=O)[C@@H]13` (stereo not given in full), the z-score in assay [1] was -0.562 (inactive) and -0.929 (inactive); in assay [3] it was 3.31 (inactive) and 4.57 (inactive); in [4] it was 1.28 (inactive) and 0.577 (inactive); in assay [5], 1.18 (inactive) and 0.724 (inactive); in [6], 0.652 (inactive) and 0.282 (inactive); in assay [7] it was -0.631 and -0.363. Further, the z-score is 1.68 (inactive) and 1.25 (inactive) in assay [8]; 0.411 (inactive) and 1.05 (inactive) in assay [9]; 2.69 and 2.08 in [10]. Besides, the composite z-score in [2] is -0.0015 and -0.673.
`C=CCN(CCCCC)C(=O)C(c1cccs1)N(CCOCCO)C(=O)/C=C\C(=O)O` (stereo not given): the z-score in [1] was 1.53 (inactive) and 1.77 (inactive); in [3], 1.03 (inactive) and 0.0763 (inactive); in [4], -1.53 (inactive) and -1.1 (inactive); in assay [5], -0.772 (inactive) and -1.06 (inactive); in assay [6], -1.88 (inactive) and -1.64 (inactive); in assay [7], 1.27 and 0.842. Besides, the z-score in [8] was -0.224 (inactive) and 0.208 (inactive); in assay [9], -0.617 (inactive) and -0.64 (inactive); in assay [10] it was -0.366 and 0.183. Also, the composite z-score in assay [2] is -1.26 and -0.239.
As to `COC(=O)C1=C(C)N(Cc2ccccc2)[C@]23O[C@](C(=O)OC)(C(=O)N2[C@@H]1c1ccccc1)[C@H]1C(=O)N(c2ccccc2)C(=O)[C@H]13`, the z-score was -0.371 (inactive) and 0.644 (inactive) in [1]; 0.729 (inactive) and 0.997 (inactive) in assay [3]; 0.626 (inactive) and -1.04 (inactive) in assay [4]; 1.17 (inactive) and 2.21 (inactive) in [5]; -0.0207 (inactive) and -1.23 (inactive) in assay [6]; -0.103 and 0.506 in [7]. In addition, the z-score was 0.983 (inactive) and 0.108 (inactive) in assay [8]; 0.632 (inactive) and 1.27 (inactive) in [9]; 1.07 and 0.999 in assay [10]. The composite z-score in [2] is -0.139 and -0.0046.
Take `COCn1c2ccccc2c2nnc(C(C)=O)nc21`: the z-score in assay [1] was -1.46 (inactive) and -0.426 (inactive); in assay [3], 1.91 (inactive) and 0.558 (inactive); in assay [4], -0.781 (inactive) and -1.09 (inactive); in assay [5], 0.68 (inactive) and 1.07 (inactive); in assay [6] it was -1.28 (inactive) and -1.44 (inactive); in assay [7] it was 2.52 and 1.53. For the same compound, the z-score is -0.424 (inactive) and -0.738 (inactive) in assay [8]; -0.773 (inactive) and -0.0619 (inactive) in [9]; -2.97 and -3.35 in [10]. Besides, the composite z-score in assay [2] was -0.103 and -0.0111.
Take `C[N+](C)(C)CCCCNC(=O)[C@@H]1C[C@@H]2C(=O)N[C@@H](CCCC[N+](C)(C)C)C(=O)N2[C@@H]1c1cccc(OCCO)c1`: the z-score was 0.185 (inactive) and 0.394 (inactive) in assay [1]; 1.5 (inactive) and 1.02 (inactive) in assay [3]; 0.77 (inactive) and -0.108 (inactive) in assay [4]; -1.61 (inactive) and -1.45 (inactive) in assay [5]; 0.252 (inactive) and -0.0932 (inactive) in assay [6]; -0.519 and -0.437 in assay [7]. The z-score in assay [8] is -2.1 (inactive) and -1.99 (inactive); in assay [9] it was -2.58 (inactive) and -1.13 (inactive); in assay [10], -1.28 and -0.837. The composite z-score in assay [2] is -0.144 and 0.167.
`C=CCN(C(=O)C(c1cccs1)N(C(=O)/C=C\C(=O)O)c1c(Cl)cccc1CO)C(C)(C)C` (stereo not given): the z-score in [1] is -0.773 (inactive) and -1.1 (inactive); in assay [3] it was 0.294 (inactive) and 0.153 (inactive); in [4], -0.0344 (inactive) and -0.313 (inactive); in [5], -0.741 (inactive) and -0.659 (inactive); in assay [6], -0.134 (inactive) and -0.0608 (inactive); in assay [7], -0.483 and -0.409. For the same compound, the z-score in [8] was 0.239 (inactive) and 0.261 (inactive); in assay [9], -0.827 (inactive) and -0.628 (inactive); in assay [10], -0.328 and 0.528. In addition, the composite z-score in assay [2] is 0.045 and 0.192.
On to `COC(=O)C1=C(C)N(Cc2ccccc2)C2=C3C(=O)N(C)C(=O)[C@@H]3[C@@](O)(C(=O)OC)C(=O)N2[C@@H]1c1ccccc1`, for which the z-score was 0.71 (inactive) and -0.313 (inactive) in assay [1]; -0.188 (inactive) and -1.06 (inactive) in assay [3]; -0.215 (inactive) and -1.49 (inactive) in assay [4]; -0.745 (inactive) and -0.379 (inactive) in [5]; -0.339 (inactive) and -1.77 (inactive) in [6]; -0.137 and 1.48 in assay [7]. Further, the z-score in [8] was 1.13 (inactive) and -0.926 (inactive); in assay [9], 0.507 (inactive) and 0.254 (inactive); in [10] it was -0.0308 and 0.418. The composite z-score in assay [2] is 0.0341 and 0.0278.
On to `CC(CO)N1C(=O)[C@@H]2C3C(=O)OCCC=C[C@H]3OC23C=CCN(CCN2CCOCC2)C(=O)[C@@H]13` (stereo not given in full), for which the z-score in assay [1] was -0.671 (inactive) and -0.55 (inactive); in assay [3], 0.0695 (inactive) and 6.53 (inactive); in assay [4], 0.573 (inactive) and 1.15 (inactive); in assay [5] it was 0.727 (inactive) and 0.906 (inactive); in assay [6], 0.138 (inactive) and 0.21 (inactive); in [7], -0.38 and -0.0957. Besides, the z-score in assay [8] was 1.08 (inactive) and 1 (inactive); in assay [9] it was 0.376 (inactive) and 0.0486 (inactive); in assay [10], 1.25 and 2.04. The composite z-score in assay [2] was -0.181 and 0.476.
Regarding `CCCCCN1CC=CC23O[C@@H]4C=CCCOC(=O)C4[C@H]2C(=O)N(C(C)CO)[C@@H]3C1=O` (stereo not given in full), the z-score in assay [1] is 1.5 (inactive) and 0.971 (inactive); in [3], 2.38 (inactive) and 0.551 (inactive); in assay [4], 0.174 (inactive) and 0.44 (inactive); in assay [5], 0.833 (inactive) and 0.233 (inactive); in assay [6], 0.0882 (inactive) and 0.454 (inactive); in assay [7], 0.154 and 0.166. The z-score in assay [8] is 1.27 (inactive) and 1.08 (inactive); in assay [9], 0.164 (inactive) and 0.696 (inactive); in [10], 2.09 and 2.43. In addition, in [2], the composite z-score was -0.962 and 1.57.
